According to PubChem BioAssay AID1159580 (chemical genetic matrix, 2015):
“And” between values parts separate entries of the source, which are not always exact repeats. Equal entries are not always repeated. Hit rate of the full screen: of about 5,500 compounds, about 2,000 (36%) were called active. About 18% were inconclusive and are not listed. No stated cut-off is given here; in the data, active means normalized growth mostly below about 0.91 (no sharp cut-off); inconclusive means no clear call, values can overlap the other calls; inactive means mostly above about 0.92. This is one part of the list.

Test: chemical genetic growth profiling, strain panel (AID 1159580);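 further: tested at 20 µM; growth read once vehicle control cultures reached saturation at 30 °C; 1 = growth at the plate median or of vehicle wells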
Settings: S. cerevisiae deletion strains, growth OD

Measured: normalized growth

CC(C(=O)O)c1ccc(-c2ccccc2)c(F)c1 (stereo unspecified)
1 (inactive) and 0.73 (active): locus YJL095W, strain BCK1, stronger effect = lower value
active: locus YDL185W, strain tfp1, stronger effect = lower value 0.869 | locus YDR101C, strain arx1, stronger effect = lower value 0.917 | locus YDR137W, strain rgp1, stronger effect = lower value 0.821 | locus YGL078C, strain dbp3, stronger effect = lower value 0.913 | locus YHR079C, strain IRE1, stronger effect = lower value 0.774 | locus YIL125W, strain kgd1, stronger effect = lower value 0.868
0.944 (inactive) and 0.704 (active): locus YHR030C, strain SLT2, stronger effect = lower value
inactive: locus YAL013W, strain DEP1, stronger effect = lower value 0.952 | locus YAL021C, strain ccr4, stronger effect = lower value 0.978 | locus YAL026C, strain drs2, stronger effect = lower value 0.949 | locus YAL030W, strain snc1, stronger effect = lower value 0.99 | locus YBL061C, strain skt5, stronger effect = lower value 1 | locus YBR009C, strain hhf1, stronger effect = lower value 0.984 | locus YBR021W, strain FUR4, stronger effect = lower value 0.936 | locus YBR023C, strain chs3, stronger effect = lower value 1.02 | locus YBR171W, strain sec66, stronger effect = lower value 0.968 | locus YBR229C, strain ROT2, stronger effect = lower value 0.993 | locus YBR231C, strain swc5, stronger effect = lower value 0.974 | locus YBR279W, strain paf1, stronger effect = lower value 1.01 | locus YCL011C, strain gbp2, stronger effect = lower value 1 | locus YCL016C, strain dcc1, stronger effect = lower value 1.02 | locus YCL029C, strain bik1, stronger effect = lower value 0.944 | locus YCL061C, strain MRC1, stronger effect = lower value 0.99 | locus YCL069W, strain vba3, stronger effect = lower value 0.99 | locus YCR088W, strain abp1, stronger effect = lower value 0.978 | locus YDL005C, strain med2, stronger effect = lower value 0.965 | locus YDL035C, strain GPR1, stronger effect = lower value 0.958 | locus YDL040C, strain nat1, stronger effect = lower value 0.995 | locus YDL074C, strain BRE1, stronger effect = lower value 0.959 | locus YDL101C, strain DUN1, stronger effect = lower value 1.01 | locus YDL192W, strain arf1, stronger effect = lower value 0.974 | locus YDR001C, strain nth1, stronger effect = lower value 0.977 | locus YDR069C, strain doa4, stronger effect = lower value 1.02 | locus YDR159W, strain sac3, stronger effect = lower value 0.913 | locus YDR162C, strain NBP2, stronger effect = lower value 0.936 | locus YDR195W, strain ref2 0.985 | locus YDR297W, strain sur2, stronger effect = lower value 0.992 | locus YDR318W, strain mcm21, stronger effect = lower value 0.979 | locus YDR334W, strain swr1, stronger effect = lower value 0.972 | locus YDR335W, strain msn5, stronger effect = lower value 1.01 | locus YDR388W, stronger effect = lower value 0.963 | locus YDR392W, strain spt3, stronger effect = lower value 0.748 | locus YDR502C, strain sam2, stronger effect = lower value 0.968 | locus YEL003W, strain gim4, stronger effect = lower value 0.967 | locus YEL037C, strain rad23, stronger effect = lower value 0.983 | locus YEL061C, strain CIN8 (second series), stronger effect = lower value 0.979 | locus YEL061C, strain CIN8, stronger effect = lower value 0.963 | locus YER015W, strain faa2, stronger effect = lower value 1 | locus YER016W, strain bim1, stronger effect = lower value 0.971 | locus YER110C, stronger effect = lower value 0.974 | locus YER111C, strain swi4, stronger effect = lower value 0.977 | locus YER155C, strain BEM2 (second series), stronger effect = lower value 0.979 | locus YER155C, strain BEM2, stronger effect = lower value 0.93 | locus YER167W, strain BCK2, stronger effect = lower value 0.974 | locus YFR010W, strain ubp6, stronger effect = lower value 0.997 | locus YGL086W, strain mad1, stronger effect = lower value 0.974 | locus YGL167C, strain pmr1, stronger effect = lower value 0.983 | locus YGL173C, strain kem1, stronger effect = lower value 0.968 | locus YGL227W, strain vid30, stronger effect = lower value 0.991 | locus YGL240W, strain doc1, stronger effect = lower value 0.953 | locus YGL248W, strain PDE1, stronger effect = lower value 1 | locus YGL253W, strain hxk2, stronger effect = lower value 0.98 | locus YGR135W, strain pre9, stronger effect = lower value 1.04 | locus YGR252W, strain gcn5, stronger effect = lower value 1.04 | locus YHR013C, strain ard1, stronger effect = lower value 1.05 | locus YHR027C, strain rpn1, stronger effect = lower value 0.994 | locus YHR079C, strain IRE1 (second series), stronger effect = lower value 0.959 | locus YHR094C, strain hxt1, stronger effect = lower value 0.951 | locus YHR129C, strain ARP1, stronger effect = lower value 0.99 | locus YHR142W, strain chs7, stronger effect = lower value 1.01 | locus YHR200W, strain rpn10, stronger effect = lower value 0.978 | locus YIL066C, strain RNR3, stronger effect = lower value 0.981 | locus YIL073C, strain SPO22, stronger effect = lower value 1.01 | locus YIR030C, strain dcg1, stronger effect = lower value 0.963 | locus YJL092W, strain hpr5, stronger effect = lower value 0.99 | locus YJL095W, strain BCK1 (second series), stronger effect = lower value 0.988 | locus YJL115W, strain asf1, stronger effect = lower value 0.982 | locus YJL129C, strain trk1, stronger effect = lower value 0.933 | locus YJL134W, strain LCB3, stronger effect = lower value 0.975 | locus YJL154C, strain vps35, stronger effect = lower value 0.984 | locus YJL164C, strain tpk1, stronger effect = lower value 0.992 | locus YJL166W, strain qcr8, stronger effect = lower value 1.01 | locus YJL168C, strain set2, stronger effect = lower value 0.959 | locus YJL187C, strain SWE1 (second series), stronger effect = lower value 0.989 | locus YJL187C, strain SWE1, stronger effect = lower value 0.985
